Source: PubChem
Only some compounds are listed: those with a hit (about 19% of all), similar ones and a draw of the others.
Giardia kill: Giardia lamblia killing. Giardia lamblia trophozoite viability. activity change, % at 7.66 µM, hits read low. 0.15% of 340,000 active; in the data active = activity change below about -80%; inconclusive = between about -30% and that limit;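 note: parasites exposed to compound for two days anaerobically before the ATP read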
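Anaerobic 48 hrs incubation at 37 deg C of 100 trophozoites/well with test compounds; ATPLite 1-Step luminescence, 15-30 min RT, reports cellular ATP as viability.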
IL-1B inflam inh: inhibitors of inflammasome signaling (IL-1 beta secretion). THP-1 LPS/ATP IL-1B secretion, AlphaLISA, 16 h; stronger effect = lower value. activity change, % at 57.5 µM. AID 743279. 4.7% of 360,000 active; in the data active = activity change below about -50%; inconclusive = mostly about -30% to -49%
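THP-1 cells pretreated 1 hr with compounds (up to 57.5 uM final), then stimulated with LPS (250 ng/mL final) plus ATP (1.25 mM final); secreted IL-1B measured by AlphaLISA after 16 hr, decreased signal indicating inhibition.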
ELG1 repair inh: inhibitors of ELG1-dependent DNA repair in HEK293T cells; HEK293T ELG1-luciferase reporter, luminescence, 16 h; DNA damage induced by 5-fluorouridine; 2.3% of 330,000 active; AID 504467; Potency, µM (top dose mostly 46.1 µM), inactives show at the top dose activity change, negative = inhibition, most hits filed as inhibitors; note: potency is the fitted concentration of half-maximal effect; nearly all actives have a fitted effect of over 55% in size
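Luminescence from the luciferase reporter, measured 30 min after ONE-Glo reagent at room temperature, was the read-out. Beforehand, 2,000 cells per well were exposed for 16 hr at 37 °C to 5-fluorouridine together with compound or vehicle.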
TDP1 cell CPT: DT40-hTDP1 cell growth loss with CPT; Potency, µM (highest dose often 46.2 µM), without a hit: at the highest dose activity change, negative = growth inhibition, hits mostly inhibitors; AID 686979; chicken DT40 Tdp1-/-;hTDP1 cells + 20 nM CPT, ATP luminescence, 48 h; 12% of 420,000 active; note: potency is the fitted concentration of half-maximal effect; nearly all actives have a fitted effect of over 55% in size
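Cell growth measured by CellTiter-Glo luminescence after a minimum 48 h, 37 C compound exposure with 20 nM CPT in Tdp1-knockout DT40 cells stably expressing hTDP1, seeded 400/well; qHTS titration format.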
TDP1 block: blocks human tyrosyl-DNA phosphodiesterase 1; Q9NUW8; recombinant TDP1, AlphaScreen DNA substrate cleavage; Potency, µM (doses to about 130 µM), inactives show at the top dose activity change, negative = inhibition, usual class: inhibitors; 0.28% of 350,000 active; note: potency is the fitted concentration of half-maximal effect; nearly all actives have a fitted effect of over 40% in size
Target sequence (Q9NUW8 whole entry, looked up): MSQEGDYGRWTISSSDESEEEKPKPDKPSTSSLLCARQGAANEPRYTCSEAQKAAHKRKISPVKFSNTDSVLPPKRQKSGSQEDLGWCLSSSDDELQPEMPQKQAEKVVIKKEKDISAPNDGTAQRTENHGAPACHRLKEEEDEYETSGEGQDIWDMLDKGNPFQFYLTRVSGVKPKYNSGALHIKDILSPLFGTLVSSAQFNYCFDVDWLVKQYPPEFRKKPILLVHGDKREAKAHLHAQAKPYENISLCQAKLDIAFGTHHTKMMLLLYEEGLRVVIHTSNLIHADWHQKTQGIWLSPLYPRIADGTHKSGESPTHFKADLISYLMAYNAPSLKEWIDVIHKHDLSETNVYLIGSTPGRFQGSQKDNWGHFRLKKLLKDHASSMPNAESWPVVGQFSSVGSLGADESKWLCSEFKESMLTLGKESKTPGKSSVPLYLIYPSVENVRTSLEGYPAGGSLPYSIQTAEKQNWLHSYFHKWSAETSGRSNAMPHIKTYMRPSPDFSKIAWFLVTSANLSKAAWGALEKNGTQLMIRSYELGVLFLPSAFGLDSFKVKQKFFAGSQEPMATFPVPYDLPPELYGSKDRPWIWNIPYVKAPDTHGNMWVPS
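Enzyme-compound mixtures sat 15 min at room temperature, followed by a 5 min reaction with 15 nM final substrate and 10 min with AlphaScreen beads. Recombinant human Tdp1 was used at 1 nM final.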
TDP1 cell noCPT: qHTS for Inhibitors of human tyrosyl-DNA phosphodiesterase 1 (TDP1): qHTS in cells in absence of CPT. DT40 Tdp1-/- hTDP1 cells, no CPT, ATP luminescence, 48 h. Potency, µM (top dose mostly 46.2 µM), inactives show at the highest dose activity change, negative = growth inhibition, actives largely listed as inhibitors. 15% of 420,000 active; note: potency is the fitted concentration of half-maximal effect; nearly all actives have a fitted effect of over 55% in size
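Chicken DT40 Tdp1-/- cells stably complemented with human TDP1 were seeded at 400 cells/well with DMSO in place of 20 nM camptothecin. After compound pinning, cells grew at least 48 hr at 37 °C; viability read by CellTiter-Glo luminescence.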
Numbers without * were called inactive; u = inconclusive; x = no result shown; [ ] = remark or other dose. Unless noted, calls come from the whole dose curve; as a rule, active = well fitted curve in the direction sought with a large enough effect; inconclusive = small, poorly fitted or top-dose-only effect, or another doubt; inactive = no such curve, though single readings can be large; an effect the other way counts as inactive or inconclusive. % is set by controls: 0 for no effect and ±100 for the full control effect.

SMILES	Giardia kill	IL-1B inflam inh	ELG1 repair inh	TDP1 cell CPT	TDP1 block	TDP1 cell noCPT
NCCc1ccc(OCc2ccccc2)c(OCc2ccccc2)c1	-7.1	-81.9*	-19.3%	16.4µM*	2.9%	11.6µM*
CCCCSc1nc2c(cnn2-c2ccccc2)c(=O)n1N	11.9	-50.5*	u	-26.6%	0.0%	u
NC1CCCC[C@H]1N (stereo not given in full)	x	x	x	x	7.5%	x
C=CCn1c(O)c(C(CC)=NCc2cccnc2)c(=O)[nH]c1=O	9.5	82.0	u	2.6%	1.1%	-12.1%
O=C(CCC1CCCC1)c1c(O)c2ccccc2oc1=O	2.0	-10.9	17.9%	5.17µM*	5.3%	4.11µM*
CC(=O)N1c2ccc(S(=O)(=O)N3CCCC(C(=O)Nc4cc(C)cc(C)c4)C3)cc2CC1C (stereo not given)	-3.5	-2.6	u	u	x	u
COC1CC(C)C(OC)c2cc(O)cc(c2O)NC(=O)C(C)=CC=CC(C)C(OC(N)=O)C(C)=CC(C)C1OC (stereo not given)	-1.1	-100.5*	x	0.092µM*	x	0.146µM*
COc1cccc(CN(C)C(=O)c2cccc(S(=O)(=O)N3CCN(c4ccccc4)CC3)c2)c1	x	-14.3	x	11.6µM*	x	7.31µM*
CSCC[C@H](NC(=O)[C@H](CC(C)C)NC(=O)[C@@H](Cc1cnc[nH]1)NC(=O)[C@H](Cc1ccccc1)NC(=O)[C@@H](Cc1ccccc1)NC(=O)[C@@H](N)Cc1ccc(O)cc1)C(N)=O	x	x	x	x	9.5%	x
CCOc1ccccc1N1C(=O)NC(=O)/C(=C/c2ccc3c4c(cccc24)CC3)C1=O	-17.7	-89.4*	8.3%	u	0.0%	u
N#Cc1cc2c(nc1SCC(=O)Nc1ccc(F)c(Cl)c1)C1CCN2CC1	x	x	x	x	-0.6%	x
CCOC(=O)Cc1csc(NC(=O)c2c(O)c3ccccc3n(CCC(C)C)c2=O)n1	-14.2	12.4	u	4.11µM*	4.8%	4.61µM*
CCOP(=O)(OCC)/C(C#N)=C/c1ccc(-c2ccc(F)cc2F)o1	17.3	u	u	14.6µM*	-3.8%	u
Cc1ccc(OP2(=O)Nc3cc(C)c(C)cc3S2)cc1 (stereo not given)	7.3	-68.8*	x	u	x	u
CC(C)C(NC(=O)C(C(C)C)N(C)C)C(=O)N(C)C(C(=O)N1CCCC1C(=O)N1CCCC1C(=O)NCc1ccccc1)C(C)C (stereo not given)	6.6	33.1	x	0.0326µM*	x	0.0517µM*
CSc1ccccc1C(=O)C1CCCN(Cc2cccc(C)n2)C1 (stereo not given)	-12.0	-75.3*	-15.2%	u	6.0%	u
CN1C(=O)C(=Cc2ccc(N3CCCCCC3)o2)C(=O)N(C)C1=S	-6.6	-25.7	u	u	5.3%	23.1µM*
CN1C2CCC1/C(=C/c1ccccn1)C(=O)/C2=C\c1ccccn1	-14.9	-100.8*	1.84µM*	0.517µM*	13.2%	0.651µM*
Cc1cccc(CN2CCN(Cc3ccc(Cl)cc3)CC2)c1	3.4	u	u	u	-3.5%	20.6µM*
COc1ccc2c(c1OC)C(=O)OC2C1c2cc3c(cc2CCN1C)OCO3 (stereo not given)	-10.2	10.8	u	0.2%	7.1%[56.1 µM]	3.0%
CCC(C)n1c(=O)[nH]c(C)c(Br)c1=O (stereo not given)	x	x	x	x	7.5%	x
O=P(O)(O)C(Cl)(Cl)P(=O)(O)O	x	x	x	12.7%	-4.7%[56.1 µM]	0.1%
COc1ccc(C(=O)Nc2ccc(-c3cc(C(F)(F)F)nn3-c3ccccc3)cc2)cc1OC	x	x	x	18.4µM*	11.6%	13µM*
O=C1NCN(c2ccccc2)C12CCN(C[C@H]1COc3ccccc3O1)CC2	x	x	x	8.8%	8.3%	-24.8%
CC/C(=N\Nc1cccc2ccccc12)c1c(O)[nH]c(=O)[nH]c1=O	-15.2	-10.5	u	5.17µM*	10.8%	5.8µM*
SMILES	Giardia kill	IL-1B inflam inh	ELG1 repair inh	TDP1 cell CPT	TDP1 block	TDP1 cell noCPT
O=C1NC2C(O)C(O)C(O)C(O)C2c2cc3c(c(O)c21)OCO3 (stereo not given)	0.7	-102.9*	x	0.164µM*	x	0.0731µM*
COC(=O)C12CC3=C[C@H](CC3=O)Cc3ccccc3[C@@H]1CNC2=O (stereo not given in full)	x	x	x	x	6.9%	x
O=C(COc1ccc(S(=O)(=O)N2CCCCC2)cc1)N1CCN(Cc2ccccc2)CC1	-4.0	9.4	u	u	2.1%	u
O=c1[nH]c(=O)n(-c2ccc(F)cc2)c(O)c1/C=C1\C=Nc2ccccc21	4.3	13.2	-9.9%	2.8%	x	1.2%
CC(C)[N+](=O)[O-]	x	x	x	x	7.0%	x
Fc1cccc(CNCCc2c[nH]c3ccccc23)c1	8.6	u	-1.7%	u	3.0%	u
Cc1cc(Br)cn2c(CC(=O)N3CCCCC3)c(-c3ccc(F)cc3)nc12	x	29.0	x	u	x	16.4µM*
COCCCNC(=O)c1c(NC(=O)c2ccccc2Cl)n(Cc2ccccc2)c2nc3ccccc3nc12	-4.3	-4.2	-20.7%	-5.2%	-2.1%	-14.3%
COC(=O)C1=C(c2ccc(F)cc2F)C[C@@H]2CC[C@H]1N2C(=O)N1CCOCC1	-2.9	10.9	14.3%	u	1.4%	u
COc1ccc(/C=C/c2nc(-c3ccccc3O)n(-c3ccccc3)n2)cc1OC	x	x	x	10.3µM*	x	10.3µM*
CC(N)CCCC(C)(C)O (stereo not given)	x	x	x	0.0%	7.9%[56.1 µM]	-6.4%
